The target of the first experiment is RBM15B. The experiment is described as follows: pooled miR-30 sensor sort-seq; sequence = guide strand. The note with it: shRNA.
On to TCGTGTGACCTCGTCAAGCTTG, for which the sensor-assay potency score (higher = more potent) was -1.02.
As for TTGCTGAGGGAGTTGCTGCTGG, the sensor-assay potency score (higher = more potent) is -0.717.
Sequence TTTTGTGACACAAACATGACGC came in with a sensor-assay potency score (higher = more potent) of 0.652.
On the same count and under the same terms, then TAAGAGGACCGCATAGCCGTTG, with -0.808; and TTTTTCAACACCAGAAGCCCAT, with 0.0926.
The same measure, in the same setting: then TTGTGACACAAACATGACGCTG, with -1.03; and TATAGGCAAAGCTATCTCCTTT, with -0.598; and TTTGACGTGATCAATGGTCCGA, with 0.695.
On the same count and under the same terms, then TGTGACACAAACATGACGCTGG, with 0.96; and TTGACGTGATCAATGGTCCGAA, with 0.476.
TTTAAAATAACTGCTTTTGTGA yielded a sensor-assay potency score (higher = more potent) of -0.54.

Another experiment addresses RBM28. The description is as above. The conditions noted are these: shRNA.
With TCCACTAGTAGCACTCAGCAGC, the sensor-assay potency score (higher = more potent) is -1.24.
TTTTGTTTGAGACTTGCACAGC returned a sensor-assay potency score (higher = more potent) of -0.43.
In the case of TTATATTGTTCGACCAGCTGGT, the sensor-assay potency score (higher = more potent) stood at 0.168.
On the same count and under the same terms, then TTTCTTGGCAACAGTCACGTTG, with -0.362.
Still for that read-out and setting: then TTGCACAGCTTTATCCTCTTGC, with 0.184; and TTTTGAACTGAACAAAACCAAA, with -1.7.
For TTGAGGTCTCGCATCACTCTAC, the sensor-assay potency score (higher = more potent) was -0.147.
The same measure, in the same setting: then TTCTTCACCTTCGTCGTCTGAA, with -0.116; and TTGAAAAAGTGACATAGCCAAA, with -1.59.

The record behind these values is the OligoGym collection.
Also: reference of the scale not given here.
